According to publication PMC12820563, “FoxP3 forms a head-to-head dimer in vivo and stabilizes its multimerization on adjacent microsatellites”:
Over roughly 16,000 sequences, “rpm ratio (pull-down/input)” has its median near 0.94; the highest 2% begin near 1.7. The full list was thinned out, with the highest values kept by preference.

What follows are sequences tested against T1, MBP-FoxP1dN (Mus musculus, UniProt P58462 326-579) (assay: PD-seq (MBP pull-down with sequencing); 20 mM Tris-HCl pH 7.5, 100 mM NaCl, 1.5 mM MgCl2, 0.4 uM protein, 0.1 uM dsDNA library, 30 min, room temperature, amylose pull-down; high values mean tight binding). Conditions: protein: recombinant; tags: His6-MBP; chain copies: 2; dsDNA, one strand shown.
T1 sequence: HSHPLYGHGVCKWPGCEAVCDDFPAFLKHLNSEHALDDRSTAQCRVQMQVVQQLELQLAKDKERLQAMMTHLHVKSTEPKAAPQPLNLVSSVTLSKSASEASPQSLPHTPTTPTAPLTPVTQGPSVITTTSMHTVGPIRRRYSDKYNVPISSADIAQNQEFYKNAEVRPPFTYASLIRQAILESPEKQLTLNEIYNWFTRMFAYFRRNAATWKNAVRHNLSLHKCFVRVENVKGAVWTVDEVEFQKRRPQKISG
Procedure, shortened: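 A fragment of mouse FoxP3 or FoxP1 without its N-terminus, carrying a His6-MBP tag and produced in E. coli, was combined at 0.4 µM with a 0.1 µM degenerate double-stranded DNA library filled in with Klenow. The mixture sat for 30 min at room temperature in Tris pH 7.5 buffer containing NaCl and MgCl2. Protein–DNA complexes were captured on amylose resin, washed three times, and the DNA was freed with proteinase K, barcoded by PCR and sequenced on Illumina. Binding is expressed as reads-per-million enrichment of pull-down over input, with replicates pooled.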
With “GATGATTGTTCTCCCAGCTGATGAATTCCTACCGTCGAGTAAACAAATTTTCCTAATCTTTCTGTTCAAGCGCCATCTAC” the binding signal was 0.731 RPM ratio (pull-down/input).
“GATGATTGTTCTCCCAGCTGATGAATTATTTATTTCGAGTAAACAAATTTTCCTAATCTTTCTGTTCAAGCGCCATCTAC” was tested, and the binding signal was 2.06 RPM ratio (pull-down/input).
In the case of “GATGATTGTTCTCCCAGCTGATGAATTTATTGCATCGAGTAAACAAATTTTCCTAATCTTTCTGTTCAAGCGCCATCTAC”, the binding signal is reported as 1.62 RPM ratio (pull-down/input).
For “GATGATTGTTCTCCCAGCTGATGAATTGGATAGCTCGAGTAAACAAATTTTCCTAATCTTTCTGTTCAAGCGCCATCTAC”, the binding signal was 0.85 RPM ratio (pull-down/input).
With “GATGATTGTTCTCCCAGCTGATGAATTTTGATTGTCGAGTAAACAAATTTTCCTAATCTTTCTGTTCAAGCGCCATCTAC” the binding signal was 1.67 RPM ratio (pull-down/input).
In the case of “GATGATTGTTCTCCCAGCTGATGAATTCAAAACATCGAGTAAACAAATTTTCCTAATCTTTCTGTTCAAGCGCCATCTAC”, the binding signal is reported as 1.99 RPM ratio (pull-down/input).
“GATGATTGTTCTCCCAGCTGATGAATTTGTCTTCTCGAGTAAACAAATTTTCCTAATCTTTCTGTTCAAGCGCCATCTAC” was tested, and the binding signal was 1.16 RPM ratio (pull-down/input).
In the case of “GATGATTGTTCTCCCAGCTGATGAATTCAGGGGGTCGAGTAAACAAATTTTCCTAATCTTTCTGTTCAAGCGCCATCTAC”, the binding signal is reported as 0.723 RPM ratio (pull-down/input).
“GATGATTGTTCTCCCAGCTGATGAATTAGTGCAGTCGAGTAAACAAATTTTCCTAATCTTTCTGTTCAAGCGCCATCTAC” was tested, and the binding signal was 0.937 RPM ratio (pull-down/input).
“GATGATTGTTCTCCCAGCTGATGAATTTGGTTAGTCGAGTAAACAAATTTTCCTAATCTTTCTGTTCAAGCGCCATCTAC” was tested, and the binding signal was 0.953 RPM ratio (pull-down/input).
In the case of “GATGATTGTTCTCCCAGCTGATGAATTCATCTTGTCGAGTAAACAAATTTTCCTAATCTTTCTGTTCAAGCGCCATCTAC”, the binding signal is reported as 0.898 RPM ratio (pull-down/input).
With “GATGATTGTTCTCCCAGCTGATGAATTAATTGTATCGAGTAAACAAATTTTCCTAATCTTTCTGTTCAAGCGCCATCTAC” the binding signal was 1.44 RPM ratio (pull-down/input).
With “GATGATTGTTCTCCCAGCTGATGAATTCATGATGTCGAGTAAACAAATTTTCCTAATCTTTCTGTTCAAGCGCCATCTAC” the binding signal was 1.21 RPM ratio (pull-down/input).
In the case of “GATGATTGTTCTCCCAGCTGATGAATTGTTTGCATCGAGTAAACAAATTTTCCTAATCTTTCTGTTCAAGCGCCATCTAC”, the binding signal is reported as 2.26 RPM ratio (pull-down/input).
For “GATGATTGTTCTCCCAGCTGATGAATTAGTAATTTCGAGTAAACAAATTTTCCTAATCTTTCTGTTCAAGCGCCATCTAC”, the binding signal was 1.07 RPM ratio (pull-down/input).
With “GATGATTGTTCTCCCAGCTGATGAATTATTGGCTTCGAGTAAACAAATTTTCCTAATCTTTCTGTTCAAGCGCCATCTAC” the binding signal was 1.1 RPM ratio (pull-down/input).
“GATGATTGTTCTCCCAGCTGATGAATTGCTGATTTCGAGTAAACAAATTTTCCTAATCTTTCTGTTCAAGCGCCATCTAC” was tested, and the binding signal was 1.31 RPM ratio (pull-down/input).
With “GATGATTGTTCTCCCAGCTGATGAATTCCTCAGATCGAGTAAACAAATTTTCCTAATCTTTCTGTTCAAGCGCCATCTAC” the binding signal was 0.761 RPM ratio (pull-down/input).
With “GATGATTGTTCTCCCAGCTGATGAATTGGTTGGTTCGAGTAAACAAATTTTCCTAATCTTTCTGTTCAAGCGCCATCTAC” the binding signal was 1 RPM ratio (pull-down/input).
In the case of “GATGATTGTTCTCCCAGCTGATGAATTGCAAAAATCGAGTAAACAAATTTTCCTAATCTTTCTGTTCAAGCGCCATCTAC”, the binding signal is reported as 1.55 RPM ratio (pull-down/input).
“GATGATTGTTCTCCCAGCTGATGAATTTATCGCTTCGAGTAAACAAATTTTCCTAATCTTTCTGTTCAAGCGCCATCTAC” was tested, and the binding signal was 1.1 RPM ratio (pull-down/input).
In the case of “GATGATTGTTCTCCCAGCTGATGAATTTCGCATCTCGAGTAAACAAATTTTCCTAATCTTTCTGTTCAAGCGCCATCTAC”, the binding signal is reported as 1.21 RPM ratio (pull-down/input).
In the case of “GATGATTGTTCTCCCAGCTGATGAATTTATTGTATCGAGTAAACAAATTTTCCTAATCTTTCTGTTCAAGCGCCATCTAC”, the binding signal is reported as 1.6 RPM ratio (pull-down/input).
“GATGATTGTTCTCCCAGCTGATGAATTTGTTTGTTCGAGTAAACAAATTTTCCTAATCTTTCTGTTCAAGCGCCATCTAC” was tested, and the binding signal was 2.73 RPM ratio (pull-down/input).
For “GATGATTGTTCTCCCAGCTGATGAATTAGACGCGTCGAGTAAACAAATTTTCCTAATCTTTCTGTTCAAGCGCCATCTAC”, the binding signal was 0.99 RPM ratio (pull-down/input).
With “GATGATTGTTCTCCCAGCTGATGAATTTGCTGTGTCGAGTAAACAAATTTTCCTAATCTTTCTGTTCAAGCGCCATCTAC” the binding signal was 1.14 RPM ratio (pull-down/input).
“GATGATTGTTCTCCCAGCTGATGAATTGTTGTCTTCGAGTAAACAAATTTTCCTAATCTTTCTGTTCAAGCGCCATCTAC” was tested, and the binding signal was 2.29 RPM ratio (pull-down/input).
“GATGATTGTTCTCCCAGCTGATGAATTGCTATGTTCGAGTAAACAAATTTTCCTAATCTTTCTGTTCAAGCGCCATCTAC” was tested, and the binding signal was 1.24 RPM ratio (pull-down/input).
With “GATGATTGTTCTCCCAGCTGATGAATTATTTTTATCGAGTAAACAAATTTTCCTAATCTTTCTGTTCAAGCGCCATCTAC” the binding signal was 1.4 RPM ratio (pull-down/input).
With “GATGATTGTTCTCCCAGCTGATGAATTATCTGTATCGAGTAAACAAATTTTCCTAATCTTTCTGTTCAAGCGCCATCTAC” the binding signal was 1.1 RPM ratio (pull-down/input).
In the case of “GATGATTGTTCTCCCAGCTGATGAATTAAGGCGATCGAGTAAACAAATTTTCCTAATCTTTCTGTTCAAGCGCCATCTAC”, the binding signal is reported as 0.912 RPM ratio (pull-down/input).
In the case of “GATGATTGTTCTCCCAGCTGATGAATTGTAAACATCGAGTAAACAAATTTTCCTAATCTTTCTGTTCAAGCGCCATCTAC”, the binding signal is reported as 2.78 RPM ratio (pull-down/input).
For “GATGATTGTTCTCCCAGCTGATGAATTTTGTCTCTCGAGTAAACAAATTTTCCTAATCTTTCTGTTCAAGCGCCATCTAC”, the binding signal was 0.968 RPM ratio (pull-down/input).
For “GATGATTGTTCTCCCAGCTGATGAATTTCTGACATCGAGTAAACAAATTTTCCTAATCTTTCTGTTCAAGCGCCATCTAC”, the binding signal was 0.96 RPM ratio (pull-down/input).
“GATGATTGTTCTCCCAGCTGATGAATTAGACTGATCGAGTAAACAAATTTTCCTAATCTTTCTGTTCAAGCGCCATCTAC” was tested, and the binding signal was 0.851 RPM ratio (pull-down/input).
“GATGATTGTTCTCCCAGCTGATGAATTCACCGCCTCGAGTAAACAAATTTTCCTAATCTTTCTGTTCAAGCGCCATCTAC” was tested, and the binding signal was 0.899 RPM ratio (pull-down/input).
For “GATGATTGTTCTCCCAGCTGATGAATTTGCGGACTCGAGTAAACAAATTTTCCTAATCTTTCTGTTCAAGCGCCATCTAC”, the binding signal was 0.882 RPM ratio (pull-down/input).
For “GATGATTGTTCTCCCAGCTGATGAATTTCTATTTTCGAGTAAACAAATTTTCCTAATCTTTCTGTTCAAGCGCCATCTAC”, the binding signal was 2.01 RPM ratio (pull-down/input).
For “GATGATTGTTCTCCCAGCTGATGAATTGAATTTATCGAGTAAACAAATTTTCCTAATCTTTCTGTTCAAGCGCCATCTAC”, the binding signal was 1.05 RPM ratio (pull-down/input).
“GATGATTGTTCTCCCAGCTGATGAATTTTTAAGTTCGAGTAAACAAATTTTCCTAATCTTTCTGTTCAAGCGCCATCTAC” was tested, and the binding signal was 0.97 RPM ratio (pull-down/input).
“GATGATTGTTCTCCCAGCTGATGAATTATGAGATTCGAGTAAACAAATTTTCCTAATCTTTCTGTTCAAGCGCCATCTAC” was tested, and the binding signal was 0.995 RPM ratio (pull-down/input).
